# Assay results taken from the supplement of paper PMC9262897, “Low-cost anti-mycobacterial drug discovery using engineered E. coli” (Nature Communications, 2022).
# Where a name gives a salt, the structure may show the parent alone. ± gives the standard deviation of the averaged measurements.
# Tests used:
# Assay in all cases: growth (OD600 after 10 h); higher = more growth (less inhibition)
# [1] = tested on: E. coli TESEC Alr+ wild-type control; settings: compound 0.1 mM; raw OD600 reference: median of DMSO wells 0.241, cell-free background 0.041
# Description: (§1)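 TESEC Mtb Alr E. coli, or the Alr+ wild-type control, in 384-well plates with Prestwick library compounds at 0.1 mM and 1% DMSO, across arabinose induction levels of 1E3 to 1E7 nM. Growth is read as OD600 after 10 h at 37 °C in triplicate biological replicates.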
# [2] = tested on: E. coli TESEC Mtb Alr; settings: compound 0.1 mM
# Description: as §1
# [3] = tested on: E. coli TESEC Mtb Asd; settings: compound 0.1 mM
# Description: (§2)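 TESEC E. coli strains in which the native enzyme is deleted and replaced by arabinose-inducible Mtb Asd, DapB, CysH or TrpD, each grown in its selective medium. Strains were screened against the Prestwick library at 0.1 mM and 1% DMSO in 384-well format at low and high arabinose induction. Growth is read as OD600 after 10 h in triplicate.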
# [4] = tested on: E. coli TESEC Mtb DapB; settings: compound 0.1 mM
# Description: as §2
# [5] = tested on: E. coli TESEC Alr+ wild-type control; settings: compound 0.1 mM; raw OD600 reference: median of DMSO wells 0.49, cell-free background 0.052
# Description: (§3)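 TESEC Mtb Alr E. coli (ΔaraC ΔtolC ΔentC Δalr ΔdadX, arabinose-inducible Mtb Alr) or the Alr+ wild-type control strain, grown in defined M9-fructose medium without D-alanine in 96-well plates with Prestwick library compounds at 0.1 mM and 1% DMSO. Low Alr induction is 0.1 µM arabinose and high induction is 10 mM arabinose.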
# [6] = tested on: E. coli TESEC Mtb Alr; settings: compound 0.1 mM; remark: listed apart in the source
# Description: as §3
# [7] = arabinose 1000 nM, raw OD600 reference: median of DMSO wells 0.294, cell-free background 0.041
# [8] = arabinose 10000 nM, raw OD600 reference: median of DMSO wells 0.264, cell-free background 0.041
# [9] = arabinose 100000 nM, raw OD600 reference: median of DMSO wells 0.201, cell-free background 0.041
# [10] = arabinose 1000000 nM, raw OD600 reference: median of DMSO wells 0.193, cell-free background 0.041
# [11] = arabinose 10000000 nM, raw OD600 reference: median of DMSO wells 0.146, cell-free background 0.041
# [12] = arabinose induction (level): High, raw OD600 reference: median of DMSO wells 0.331, cell-free background 0.041
# [13] = arabinose induction (level): Low, raw OD600 reference: median of DMSO wells 0.417, cell-free background 0.041
# [14] = arabinose induction (level): High, raw OD600 reference: median of DMSO wells […], cell-free background 0.041
# [15] = arabinose induction (level): Low, raw OD600 reference: median of DMSO wells 0.227, cell-free background 0.041
# [16] = arabinose 100 nM, raw OD600 reference: median of DMSO wells 0.413, cell-free background 0.052
# [17] = arabinose 10000000 nM, raw OD600 reference: median of DMSO wells […], cell-free background 0.052
Structure (SMILES),growth [1],"growth [2, 7]","growth [2, 8]","growth [2, 9]","growth [2, 10]","growth [2, 11]","growth [3, 12]","growth [3, 13]","growth [4, 14]","growth [4, 15]",growth [5],"growth [6, 16]","growth [6, 17]"
CN(C(=O)C(Cl)Cl)c1ccc(OC(=O)c2ccco2)cc1 [Diloxanide furoate],0.185 ± 0.0099,0.264 ± 0.018,0.256 ± 0.01,0.169 ± 0.0067,0.172 ± 0.0079,0.167 ± 0.004,0.366 ± 0.011,0.353 ± 0.024,0.2046 ± 0.0011,0.21 ± 0.02,0.609 ± 0.087,0.415 ± 0.016,0.374 ± 0.025
C(=C\c1ccccc1)/CN1CCN(C(c2ccccc2)c2ccccc2)CC1 [Cinnarizine],0.202 ± 0.0048,0.246 ± 0.015,0.251 ± 0.014,0.18 ± 0.011,0.147 ± 0.0054,0.149 ± 0.0039,0.277 ± 0.079,0.395 ± 0.02,0.205 ± 0.011,0.223 ± 0.019,0.539 ± 0.055,0.431 ± 0.0055,0.375 ± 0.0072
CC(CCc1ccccc1)NCC(O)c1ccc(O)c(C(N)=O)c1 (configuration not stated) [Labetalol hydrochloride],0.191 ± 0.006,0.246 ± 0.015,0.24 ± 0.011,0.174 ± 0.011,0.1371 ± 0.0012,0.137 ± 0.0031,0.26 ± 0.015,0.407 ± 0.046,0.186 ± 0.0091,0.209 ± 0.017,0.467 ± 0.024,0.413 ± 0.0048,0.321 ± 0.016
CCCc1cc(=O)[nH]c(=S)[nH]1 [Propylthiouracil],0.241 ± 0.0062,0.289 ± 0.025,0.263 ± 0.0094,0.219 ± 0.034,0.195 ± 0.0092,0.152 ± 0.0063,0.431 ± 0.04,0.45 ± 0.047,0.199 ± 0.0093,0.194 ± 0.019,0.55 ± 0.1,0.41 ± 0.015,0.345 ± 0.043
NC1CCN(c2nc3c(cc2F)c(=O)c(C(=O)O)cn3-c2ccc(F)cc2F)C1 (configuration not stated) [Tosufloxacin hydrochloride],0.0572 ± 0.0069,0.048 ± 0.0026,0.0491 ± 0.00026,0.0552 ± 0.0018,0.0452 ± 0.0008,0.0575 ± 0.0043,0.054 ± 0.01,0.0575 ± 0.0039,0.05407 ± 0.0005,0.0526 ± 0.0037,0.0604 ± 0.0041,0.05307 ± 0.00025,0.0578 ± 0.0027
O=C(O)CCNC(=O)c1ccc(/N=N/c2ccc(O)c(C(=O)O)c2)cc1 [Balsalazide Sodium],0.276 ± 0.0079,0.318 ± 0.0085,0.2664 ± 0.0024,0.213 ± 0.0045,0.206 ± 0.0036,0.138 ± 0.0021,0.252 ± 0.008,0.434 ± 0.012,0.232 ± 0.0039,0.241 ± 0.014,0.465 ± 0.057,0.394 ± 0.035,0.378 ± 0.014
Cc1cc(=O)n(-c2ccccc2)n1C [Antipyrine],0.252 ± 0.0043,0.294 ± 0.014,0.257 ± 0.0094,0.221 ± 0.013,0.176 ± 0.0026,0.1436 ± 0.0012,0.305 ± 0.04,0.371 ± 0.014,0.191 ± 0.0076,0.204 ± 0.0077,0.474 ± 0.062,0.412 ± 0.0087,0.379 ± 0.026
"CC(C)NCC(O)c1cc(O)cc(O)c1 (configuration not stated) [Metaproterenol sulfate, orciprenaline sulfate]",0.247 ± 0.0097,0.291 ± 0.0065,0.268 ± 0.01,0.2 ± 0.03,0.185 ± 0.011,0.144 ± 0.0048,0.283 ± 0.046,0.346 ± 0.019,0.177 ± 0.013,0.183 ± 0.015,0.635 ± 0.09,0.411 ± 0.011,0.352 ± 0.029
Nc1ccc(/N=N/c2ccccc2)c(N)n1 [Phenazopyridine hydrochloride],0.152 ± 0.0064,0.172 ± 0.0075,0.251 ± 0.0051,0.144 ± 0.0084,0.184 ± 0.0075,0.16 ± 0.009,0.255 ± 0.039,0.22 ± 0.016,0.196 ± 0.01,0.189 ± 0.022,0.405 ± 0.014,0.414 ± 0.0063,0.301 ± 0.021
O=C(COc1ccc(Cl)cc1)N1CCN(Cc2ccc3c(c2)OCO3)CC1 [Fipexide hydrochloride],0.13 ± 0.0038,0.146 ± 0.0033,0.138 ± 0.0033,0.154 ± 0.0017,0.0771 ± 0.0022,0.144 ± 0.0034,0.207 ± 0.039,0.214 ± 0.025,0.167 ± 0.0018,0.234 ± 0.024,0.303 ± 0.022,0.38 ± 0.029,0.168 ± 0.033
OC(CCN1CCCC1)(c1ccccc1)C1CCCCC1 (configuration not stated) [Procyclidine hydrochloride],0.206 ± 0.018,0.297 ± 0.018,0.266 ± 0.0065,0.194 ± 0.011,0.163 ± 0.0092,0.148 ± 0.0059,0.314 ± 0.14,0.473 ± 0.055,0.177 ± 0.026,0.245 ± 0.033,0.573 ± 0.041,0.412 ± 0.009,0.317 ± 0.0092
CC[C@H](C)C(=O)O[C@H]1C[C@H](O)C=C2C=C[C@H](C)[C@H](CC[C@@H](O)C[C@@H](O)CC(=O)O)[C@H]21 [Pravastatin],0.229 ± 0.013,0.309 ± 0.0081,0.297 ± 0.013,0.222 ± 0.024,0.185 ± 0.019,0.152 ± 0.0073,0.323 ± 0.015,0.37 ± 0.059,0.209 ± 0.0069,0.225 ± 0.025,0.455 ± 0.03,0.4188 ± 0.0036,0.337 ± 0.026
CO[C@@H]1[C@@H](OC(N)=O)[C@@H](O)[C@H](Oc2ccc3c(O)c(NC(=O)c4ccc(O)c(CC=C(C)C)c4)c(=O)oc3c2C)OC1(C)C [Novobiocin sodium salt],0.0431 ± 0.00086,0.0437 ± 0.0029,0.0409 ± 0.0007,0.0461 ± 0.0025,0.0415 ± 0.00082,0.0423 ± 0.00026,0.0533 ± 0.0015,0.0535 ± 0.0063,0.05077 ± 0.0005,0.0501 ± 0.00055,0.0556 ± 0.0007,0.0617 ± 0.0036,0.052 ± 0.0006
CC[C@H](C)[C@H]1O[C@]2(CC[C@@H]1C)C[C@@H]1C[C@@H](CC=C(C)C(O[C@H]3C[C@H](OC)[C@@H](O[C@H]4C[C@H](OC)[C@@H](O)[C@H](C)O4)[C@H](C)O3)[C@@H](C)C=CC=C3CO[C@@H]4[C@H](O)C(C)=C[C@@H](C(=O)O1)[C@]34O)O2 (some centres not stated) [Ivermectin],0.315 ± 0.013,0.361 ± 0.0096,0.291 ± 0.0046,0.393 ± 0.048,0.209 ± 0.0085,0.222 ± 0.0088,0.343 ± 0.072,0.318 ± 0.13,0.281 ± 0.035,0.28 ± 0.041,0.525 ± 0.066,0.473 ± 0.046,0.409 ± 0.038
